HSF-1 act: HSF-1 activators, primary screen, NIH3T3-HGL cells, MG132 stress, luminescence, single point; AID 504408, 2011; actives 1.7% (n = 300,000); NIH3T3-HGL HSF-1 luciferase reporter, 8 h; 100% = twice DMSO control signal; activation, % at 9 µM;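 active = mean replicate activation of at least 50% with a set share of replicates each reaching 50%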;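 also: 0% = median of the neutral control wells and 100% = twice that signal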
DYRK1A inh: rat Dyrk1A kinase inhibitors, primary screen, biochemical, single point, plate reader. ADP-Glo luminescence, NFATc1 peptide. actives 0.43% (n = 310,000). inhibition, % at 12.5 µM. Dual specificity tyrosine-phosphorylation-regulated kinase 1A (Rattus norvegicus), Q63470; in the data active = inhibition above about 50%;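 also: plate controls were vehicle with enzyme for no effect and no enzyme for full effect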
HSF1 inh: HSF1 inhibitors in luciferase reporter cells, primary screen, cell-based, NIH3T3, luminescence; NIH3T3-HGL HSE-luciferase, MG132-induced, luminescence 8 h; active compounds read low; activity change, negative = inhibition, % at 7.5 µM (by protocol); actives 0.77% (n = 300,000);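 active = more than half of replicate wells show activity change below -50%, luminescence cut by over half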;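 also: luciferase reports HSF-1 transcriptional activity via heat shock element; 0% = median of DMSO wells and -100% = zero luminescence signal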
NPR1 activator: GC-A stimulated cGMP production enhancers – HEK293 GC-A cells, cGMP TR-FRET, EC30 ANP, primary screen | Atrial natriuretic peptide receptor 1 (Homo sapiens), P16066 | activation, % at 10 µM | 0% at EC30 ANP, 100% saturating ANP | actives 0.14% (n = 370,000); in the data active = activation above about 40%
aDG glyco up: activators of alpha-DG glycosylation, primary screen, uHTS, Pro5-aDG cells, AlphaScreen | activation, % at 10 µM | AID 624168, 2012 | alpha-DG glycosylation AlphaScreen (IIH6); 0% Pro5, 100% B10-LARGE cell signal | actives 0.22% (n = 360,000);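 active = activation of at least 8% versus controls, or a plate z-score of at least 8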;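 also: Pro5 are CHO cells carrying HIG-tagged alpha-DG that lacks glycosylation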
GC-B act: human GC-B receptor activators, primary screen, HEK293 GC-B cells, cGMP TR-FRET, EC30 CNP | Atrial natriuretic peptide receptor 2 (Homo sapiens), P20594 | 0% at EC30 CNP, 100% saturating CNP | activation, % at 10 µM | actives 0.11% (n = 370,000) | AID 1920062, 2024;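 active = activation at 10 µM reaching about 35% in either raw or pattern-adjusted values, limit read from the data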
The depositor's hits bear a star. Sampled rows, rich in hits. Any-hit rate of the full collection: about 2.5%.

Results for O=C(c1cccc(-c2nnc(-c3ccccc3)o2)c1)N1CCCCCC1 ?
HSF-1 act: 8.2; DYRK1A inh: 4.9; HSF1 inh: 21.8; NPR1 activator: 8.2; aDG glyco up: 0.1; GC-B act: -1.4

What do the screens show for `CNC(=O)c1ccsc1NC(=O)c1ccccc1`?
HSF-1 act: 9.3; DYRK1A inh: 12.8; HSF1 inh: 11.1; NPR1 activator: -3.2; aDG glyco up: 0.5; GC-B act: 2.7

What do the screens show for `CCOc1ccc(S(=O)(=O)N(CC)CC(=O)N2CCCC2)cc1C`?
HSF-1 act: -14.4; DYRK1A inh: -3.6; HSF1 inh: -1.3; NPR1 activator: -1.0; aDG glyco up: -0.1; GC-B act: 1.1

What do the screens show for `Cc1ccc2nc(CSc3nc(C)ccc3C#N)[nH]c2c1`?
HSF-1 act: -64.7; DYRK1A inh: 6.8; HSF1 inh: -58.5*; NPR1 activator: 17.3; aDG glyco up: 0.9; GC-B act: -0.3

What do the screens show for `COc1cccc(-c2c(C(=O)N/N=C/c3ccc(C)s3)nnn2-c2nonc2N)c1`?
HSF-1 act: -89.3; DYRK1A inh: 13.7; HSF1 inh: -87.4*; NPR1 activator: -2.8; aDG glyco up: -0.1; GC-B act: -3.9

Results for N#C/C(=C\c1ccc(OCc2ccc(Br)cc2)cc1)C(=O)Nc1cccc(C(=O)O)c1 ?
HSF-1 act: 72.2*; DYRK1A inh: -8.0; HSF1 inh: 34.0; NPR1 activator: 0.5; aDG glyco up: -0.1; GC-B act: -3.6

What do the screens show for `CC(NC(=O)/C(C#N)=C/c1ccc([N+](=O)[O-])o1)c1ccccc1` (stereo unspecified)?
HSF-1 act: -66.3; DYRK1A inh: 3.2; HSF1 inh: -62.2*; NPR1 activator: 22.3; aDG glyco up: -0.2; GC-B act: 6.6

How did Cc1nnc(N/N=C/c2cccc(C(F)(F)F)c2)n1N do in these assays?
HSF-1 act: 32.1; DYRK1A inh: 0.4; HSF1 inh: 24.2; NPR1 activator: 0.7; aDG glyco up: 0.2; GC-B act: -1.4

How did Cc1ncc(CN2CCC(N3CCC(C(=O)N4CCCC4)CC3)CC2)s1 do in these assays?
HSF-1 act: 34.5; DYRK1A inh: -5.1; HSF1 inh: 17.5; aDG glyco up: -0.2

How did Cc1cccc(N2CCN(Cc3ccoc3)CC2)c1C do in these assays?
HSF-1 act: -7.2; DYRK1A inh: -3.7; HSF1 inh: -0.5; NPR1 activator: -3.9; aDG glyco up: -0.1; GC-B act: -1.3

How did CC(=O)N(c1ccccc1)c1nc(/C=C/C(=O)Nc2c(C)cc(C)cc2C)cs1 do in these assays?
HSF-1 act: 39.5; DYRK1A inh: -3.2; HSF1 inh: 23.5; NPR1 activator: 40.4*; aDG glyco up: 0.0; GC-B act: 43.2*

Results for OC(CNCc1cccc(Cl)c1)c1ccccc1 (stereo unspecified) ?
HSF-1 act: 72.5*; DYRK1A inh: -2.8; HSF1 inh: 24.9; NPR1 activator: -28.1; aDG glyco up: 0.1; GC-B act: -14.6

What do the screens show for `CCCn1nc([N+](=O)[O-])c(C(C#N)c2nc3ccccc3o2)c(Cl)c1=O` (stereo unspecified)?
HSF-1 act: 97.3*; DYRK1A inh: 3.4; HSF1 inh: 76.4; NPR1 activator: -2.9; aDG glyco up: 0.0; GC-B act: 2.0

What do the screens show for `O=C(N/N=C/c1cc(Br)cs1)c1ccc2c(c1)OCCO2`?
HSF-1 act: 57.3*; HSF1 inh: 22.3; NPR1 activator: 5.7; aDG glyco up: 0.1; GC-B act: -6.6

How did CCN(CC)C(=O)/C(=C/c1cccc([N+](=O)[O-])c1)NC(=O)c1ccco1 do in these assays?
HSF-1 act: 14.4; DYRK1A inh: -1.7; HSF1 inh: -3.1; NPR1 activator: -3.6; aDG glyco up: -0.5; GC-B act: -1.0

High-throughput results deposited in PubChem BioAssay by several laboratories.
